MCF10A rereplic – inducers of DNA re-replication in MCF 10A breast cells | MCF 10A DNA re-replication, Hoechst nuclear intensity, 48 h | actives 2.9% (n = 350,000) | AID 624296 | Potency, µM (doses to about 46.1 µM), hits mostly activators; further: nearly all actives have a fitted effect of over 50% in size
KB-V1 cytotox – KB-V1 MDR subline cytotoxicity; actives 3.4% (n = 400,000); Potency, µM (top dose mostly 46.1 µM), actives largely listed as cytotoxic; KB-V1 MDR cells viability, CellTiter-Glo, 72 h; further: nearly all actives have a fitted effect of over 60% in size
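Following 72 h at 37 degrees C with compound, KB-V1 cell viability was read by CellTiter-Glo luminescence, medium being phenol-red-free DMEM plus 10% FBS; concentration-response parameters came from normalized, curve-fitted qHTS data.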
KB-3-1 cytotox – KB-3-1 parental cell cytotoxicity. KB-3-1 viability, CellTiter-Glo ATP luminescence, 72 h. Potency, µM (titrated, usually from 46.1 µM), actives largely listed as cytotoxic. actives 1.4% (n = 400,000). AID 1347075; further: nearly all actives have a fitted effect of over 60% in size
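Here the drug-naive KB-3-1 line serves as comparator for MDR sub-line selectivity; cells received compound titrations, 72 h at 37 °C, then CellTiter-Glo readout.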
ELG1 DNA repair – blocks ELG1-dependent DNA repair in HEK293T cells. HEK293T ELG1-luciferase reporter, luminescence, 16 h; DNA damage induced by 5-fluorouridine. Potency, µM (titrated, usually from 46.1 µM), actives largely listed as inhibitors. actives 2.3% (n = 330,000). AID 504467; further: nearly all actives have a fitted effect of over 55% in size
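Quantitative HTS, concentration-response format. 2,000 cells/well co-treated with 5-fluorouridine and compound, 16 hr in 5% CO2 at 37 °C; ONE-Glo luminescence read after 30 min.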
SW480 rerep – DNA re-replication induction in SW480 cells; SW480 DNA re-replication, Hoechst DNA content imaging, 48 h; Potency, µM (series often up to 46.1 µM), most hits filed as activators; actives 1.8% (n = 340,000); AID 624297; further: nearly all actives have a fitted effect of over 55% in size
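Compounds, transferred as 23 nL by pin tool, were incubated with cells for 48 hr; DNA content per nucleus was then quantified by Hoechst staining and fluorescence plate imaging.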
Of the large screens only hits and unclear results are named; the others gave an inactive call. The list is not random: actives were taken first. Their share in the collection is about 8.1%. The call rests on the fitted dose curve; in most records, active means well fitted curve in the direction sought with a large enough effect; inconclusive means small, poorly fitted or top-dose-only effect, or another doubt; inactive means no such curve, though single readings can be large; an effect the other way counts as inactive or inconclusive.

O=c1c(Cl)c(N/N=C/c2ccc(Br)cc2)cnn1-c1ccccc1	MCF10A rereplic 7.08µM, SW480 rerep inconclusive
CCOc1ccc(-c2cn[nH]c2N)cc1	MCF10A rereplic 18.4µM, SW480 rerep inconclusive
COc1cc(NC(=O)CSc2c3c(nc4ccccc24)CCC3)cc(OC)c1OC	KB-V1 cytotox 14.6µM, ELG1 DNA repair inconclusive
Cc1ccc(OCC(O)CN2CCN(c3ccc(C)cc3)CC2)cc1 (stereo not given)	MCF10A rereplic 0.82µM
O=C(Nc1cc(C(F)(F)F)ccc1Cl)C(NCc1ccccc1)c1ccccc1 (stereo not given)	MCF10A rereplic inconclusive, KB-V1 cytotox 21µM, SW480 rerep inconclusive
COc1ccc(CN(Cc2ccco2)c2cnc(S(C)(=O)=O)nc2C(=O)Nc2ccc(C)c(Cl)c2)cc1	none (no result: MCF10A rereplic, ELG1 DNA repair, SW480 rerep)
COc1ccc(CCNC(=O)C2Cc3ccccc3C(=O)O2)cc1 (stereo not given)	none
Cc1cccc(Nc2nc(NCc3ccco3)c3ccccc3n2)c1	MCF10A rereplic inconclusive, KB-V1 cytotox 15µM, KB-3-1 cytotox inconclusive, ELG1 DNA repair inconclusive, SW480 rerep inconclusive
O=C1c2ccccc2C(O)(Cc2ccccc2)N1c1ccc2c(c1)OCO2 (stereo not given)	none
O=S(=O)(Nc1nc2ccccc2nc1Nc1ccc2c(c1)OCO2)c1ccc(F)cc1	KB-V1 cytotox 5.8µM, KB-3-1 cytotox inconclusive
Cc1cccc(C(=O)NC(C(=O)Nc2ccc(S(=O)(=O)Nc3nccs3)cc2)C(C)C)c1 (stereo not given)	none (no result: ELG1 DNA repair)
COC1CCCN(C(=O)c2ccc3nc(Cc4cccc(Cl)c4)oc3c2)C1 (stereo not given)	none
CC(=O)C1=C(C)NC(SCC(=O)Nc2nccs2)=C(C#N)C1c1ccccc1Cl (stereo not given)	MCF10A rereplic 1.84µM, SW480 rerep 6.51µM
CC1CCN(c2ccccc2NC(=O)c2ccc(N3CCOCC3)c([N+](=O)[O-])c2)CC1	MCF10A rereplic 16.4µM
COc1ccc(CCNC(=O)CSCc2ccc(C)cc2)cc1OC	KB-V1 cytotox 20.6µM (no result: ELG1 DNA repair)
C[C@@H]1CN(C(=O)c2cc(COc3cccc(C(F)(F)F)c3)on2)C[C@H](C)O1	MCF10A rereplic inconclusive, ELG1 DNA repair 14.6µM (no result: KB-V1 cytotox, KB-3-1 cytotox)
O=C(O)c1ccc(Cl)c(NC(=S)NC(=O)c2cccc(COc3ccccc3)c2)c1	MCF10A rereplic 8.2µM
CC(/C=N\NC(=O)c1cc(C)oc1C)=C\c1ccccc1	ELG1 DNA repair inconclusive
CN(C)/C=N/c1nc2nccc(-c3ccc(F)cc3)n2n1	none
CN(C)S(=O)(=O)c1ccc(NC(=O)COc2ncnc3c2cnn3-c2ccccc2)cc1	none
COc1ccc(F)cc1C1=CC(=O)C[C@H](c2ccc3c(c2)OCO3)C1	MCF10A rereplic inconclusive, KB-V1 cytotox inconclusive, KB-3-1 cytotox inconclusive, SW480 rerep inconclusive
CN(C)CCCN(C(=O)CCS(=O)(=O)c1ccccc1)c1nc2cc3c(cc2s1)OCO3	MCF10A rereplic 5.2µM, KB-V1 cytotox inconclusive, KB-3-1 cytotox inconclusive, ELG1 DNA repair inconclusive, SW480 rerep inconclusive
COc1ccc(NC(=O)CSc2c3c(nc4ccccc24)CCCC3)c(OC)c1	MCF10A rereplic 20.6µM, SW480 rerep inconclusive
C=CCNc1nnc(SCC(=O)Nc2ccccc2OC)c2ccccc12	KB-V1 cytotox inconclusive
O=C(Nc1ccc(C(F)(F)F)cc1)C1CCCN1S(=O)(=O)c1cccc2cccnc12 (stereo not given)	KB-V1 cytotox 4.6µM, KB-3-1 cytotox 23µM, ELG1 DNA repair 21µM
NN1C(=O)NC(c2ccccc2)(c2ccccc2)C1=O	MCF10A rereplic 0.731µM
O=C(Nc1cccc(Cl)c1)OCc1cn(-c2ccc(Cl)cc2)nn1	none
COc1ccc(S(=O)(=O)Cc2ccccc2)cc1N	MCF10A rereplic inconclusive, KB-V1 cytotox inconclusive, KB-3-1 cytotox inconclusive, SW480 rerep 6.5µM
Cc1cccc(NC(=S)NCc2ccncc2)c1C	none
Nc1ccc(-c2cc(-c3cccc(N)c3)nc(-c3ccccc3)n2)cc1	MCF10A rereplic 16µM, KB-3-1 cytotox inconclusive, ELG1 DNA repair inconclusive, SW480 rerep inconclusive
CCCCCc1ccc(S(=O)(=O)Nc2cc(C)ccn2)cc1	ELG1 DNA repair 10.3µM
COc1ccc(NS(=O)(=O)c2cccc3cccnc23)cc1OC	KB-V1 cytotox inconclusive
c1ccc2c(c1)CCN(c1ncnc3c1[nH]c1ccccc13)C2	MCF10A rereplic inconclusive, KB-V1 cytotox 9.2µM, ELG1 DNA repair 9.2µM, SW480 rerep inconclusive
Cc1ccc(C(=O)O)cc1S(=O)(=O)N1CCCC1	none
Cn1c(/C=C/c2ccc(Br)cc2)c([N+](=O)[O-])c(=O)n(C)c1=O	MCF10A rereplic 21µM, KB-V1 cytotox inconclusive, KB-3-1 cytotox 21µM, ELG1 DNA repair inconclusive, SW480 rerep inconclusive
Cc1cccc(C)c1OCC(=O)Nc1cccc(-c2nnc(-c3ccccc3)o2)c1	MCF10A rereplic inconclusive, KB-V1 cytotox inconclusive, KB-3-1 cytotox inconclusive, ELG1 DNA repair inconclusive
COc1ccc(CN2C(=O)CCC2(C)C(=O)NC2CCCCC2)c(OC)c1 (stereo not given)	KB-V1 cytotox 21µM
Cc1cccc(CC2CC(=O)N(c3nc4ccccc4s3)C2=O)c1 (stereo not given)	KB-V1 cytotox inconclusive
Cc1ccc(C(=O)N2CCN(c3ccc([N+](=O)[O-])c(NCc4cccnc4)c3)CC2)cc1	KB-V1 cytotox inconclusive, ELG1 DNA repair inconclusive
CCOc1ccc(S(=O)(=O)Nc2cccc(C(=O)N3CCN(c4ccccn4)CC3)c2)cc1	KB-V1 cytotox inconclusive (no result: MCF10A rereplic, ELG1 DNA repair, SW480 rerep)
Cc1ccccc1Cn1c(C)c(C(=O)NCc2ccc(Cl)c(Cl)c2)sc1=O	KB-V1 cytotox inconclusive (no result: MCF10A rereplic, ELG1 DNA repair, SW480 rerep)
CC(C)c1ccccc1NC(=O)Nc1nnc([C@H]2C[C@H](O)[C@@H](CO)O2)s1	KB-3-1 cytotox 0.0012µM (no result: MCF10A rereplic, ELG1 DNA repair, SW480 rerep)
CCOc1ccc(Nc2cc(C)nc(-n3nc(C)cc3C)n2)cc1	MCF10A rereplic inconclusive, KB-V1 cytotox inconclusive, KB-3-1 cytotox 0.411µM, ELG1 DNA repair inconclusive, SW480 rerep inconclusive
CC(C)CCn1c(O)c(N=NC(=O)c2ccco2)c2ccccc21	KB-V1 cytotox 13µM, ELG1 DNA repair inconclusive
Cc1cc(C(=O)COC(=O)Cc2n[nH]c(=O)c3ccccc23)c(C)n1-c1cccc(C(F)(F)F)c1	KB-V1 cytotox 21µM, KB-3-1 cytotox inconclusive, ELG1 DNA repair 23µM
Cc1cccc2cc(CN(CC3CCCO3)C(=O)NC3CCCCC3)c(=O)[nH]c12 (stereo not given)	ELG1 DNA repair inconclusive
Cc1ccc2nc(NC(=O)c3ccccc3F)sc2c1	KB-V1 cytotox inconclusive, ELG1 DNA repair inconclusive
O=C(C1CCCO1)N1CCN(c2c3c(nc4cc(-c5ccc(F)cc5)nn24)CCC3)CC1 (stereo not given)	KB-V1 cytotox inconclusive, ELG1 DNA repair inconclusive
Cc1cc(/C=N/n2c(COc3ccccc3C)nc3ccccc3c2=O)c(O)c([N+](=O)[O-])c1	SW480 rerep 13µM
COc1cccc(C(C)NC(=O)c2c(F)cccc2Cl)c1 (stereo not given)	none
O=S(=O)(c1ccc(N2CCC(c3ccc(Cl)cc3)=N2)cc1)N(CCO)CCO	MCF10A rereplic inconclusive, ELG1 DNA repair inconclusive, SW480 rerep 0.58µM

Compound activity deposited in PubChem BioAssay by National Center for Advancing Translational Sciences (NCATS).
